# In ChEMBL document CHEMBL4513216, “Probing the Open Global Health Chemical Diversity Library for Multistage-Active Starting Points for Next-Generation Antimalarials” (ACS Infect Dis, 2020):
# In all, about 65,000 compounds went through this assay and about 2,100 (3.2%) showed an effect of 50% or more. The median lay at about -52%. The sample as a whole holds a higher share of strong results than the screen did.
# Test system: Plasmodium falciparum
# Test: Screen against P. falciparum Asexual Blood Stage (ABS), at 5uM
# Format: functional, Dd2
# Details: tested at 5 uM
row,SMILES,INHIBITION [%]
1,O=C(COCC1CC1)NCC(c1ccccc1)N1CCc2sccc2C1 (stereo not given),-122
2,Cc1ccccc1-c1noc(CN2CCn3c(nnc3C3CC3)C2)n1,51.7
3,CC(c1ccncn1)N(C)Cc1cc2cc3c(cc2[nH]c1=O)OCO3 (stereo not given),-84.5
4,COCCN1CCN(CC(C)(O)c2cccc(C(F)(F)F)c2)CC1 (stereo not given),20.5
5,CC(C)NC(=O)C1CN(Cc2ccc(F)cc2)CC12CCOCC2 (stereo not given),-23.5
6,CC(C)C(=O)N1CCC(C2C(=O)Nc3ccccc32)CC1 (stereo not given),-81.3
7,CN(C)C(=O)COC[C@]12COC[C@H]1CN(C1CCCC1)C2,-77.5
8,CC1(C)CNC(=O)CN(C(=O)COc2ccccc2)C1,-24.2
9,COc1ccc(CN2CCCn3cnc(COC(C)C)c3C2)cc1,-12.6
10,Cc1ccc(-c2nc(CCNC(=O)NC3CCC(O)CC3)co2)cc1 (stereo not given),-137
11,CN(C)c1ncc(CNC(=O)Nc2ccccc2C(F)(F)F)n1C,-113
12,O=S(=O)(c1ccc(Cl)s1)N1CCCn2ncnc21,-131
13,CC(=O)N1[C@H](CN(C)C)C[C@@H]2CN(C(=O)c3ccsc3)CC[C@@H]21,-108
14,CN1CCCC1CNC(=O)CCCOc1cccc(F)c1 (stereo not given),35.7
15,CCC1c2ccccc2CCN1CCCS(C)(=O)=O (stereo not given),-4.08
16,COc1cc(C)ccc1OCC(=O)Nc1ccnc(OCCN(C)C)c1,-18.6
17,CN(CC1CCCO1)c1nc(-c2cccnc2)nc2c1CCNCC2 (stereo not given),-40
18,CCc1ccc(NC(=O)CCN2CC(n3nc(C)cc3C)C2)cc1,-12.9
19,c1cnnc(NCC2CN(Cc3ccon3)CCO2)c1 (stereo not given),-114
20,COc1ccccc1CCN1CCCC(CN(C)Cc2c[nH]c(C)n2)C1 (stereo not given),67.4
21,O=C1NCCCC[C@@H]1NC(=O)C1(N2CCCCC2)Cc2ccccc2C1,-107
22,O=C1CCCC2=Nc3nonc3NC(c3cc(Cl)ccc3F)C12 (stereo not given),-54
23,CNC(=O)C1CCN(CC(=O)Nc2cc(C(C)C)no2)CC1,-141
24,COc1cc2c(cc1CN1C[C@@H](CN3CCOCC3)[C@@H](CO)C1)CCC2,21.7
25,COc1c(CNC2CCCOc3ccc(F)cc32)c(C)nn1C (stereo not given),29
26,CC(O)(CN1CCC2(CC1)OCCO2)c1cccc(C(F)(F)F)c1 (stereo not given),-7.98
27,Cc1nc(CNC(=O)Nc2cc(F)ccc2N2CCN(C)CC2)no1,-28.8

row,SMILES,INHIBITION [%]
1,CCN1CCC(CC(=O)NCc2nc(C)cc(C)n2)CC1,-46.7
2,COc1cc(CN2CCCC(Nc3cccc(F)c3)C2)cc(OC)c1O (stereo not given),36.9
3,Cc1csc2c(N3CCC(NCCc4ccnn4C)CC3)ncnc12,-18.8
4,Clc1ccc(CNc2cnn(CCN3CCOCC3)c2)cc1Cl,-55.6
5,COc1cc(CNC(C)c2ccc(F)c(F)c2)cc2c1OCCO2 (stereo not given),-7.66
6,O=C(NCCNc1ccc(Br)cn1)c1ccc(O)cc1,-20.5
7,COc1ccccc1CN1C[C@@H]2COC[C@]2(COCc2ccncc2)C1,55.3
8,O=C(c1ncoc1C1CC1)N1CCN(CCOc2ccccc2)CC1,-35.9
9,Cc1nc(CN2CC(Cc3ccccc3)CC2=O)no1 (stereo not given),-37.6
10,CC(C)n1ccnc1CN1CCCN(C(=O)c2cnc[nH]2)CC1,60.4
11,COc1ccccc1C(C)N(C)Cc1nc2c(cnn2C)c(=O)[nH]1 (stereo not given),-62.4
12,COC(=O)c1c(Cl)c(C)nc2onc(C)c12,-117
13,COc1cc(C(=O)NCC2CC2)nc2c(C)cc(F)cc12,-103
14,Fc1ccccc1CN1CCCC(NC2CCOCC2)C1 (stereo not given),-11.9
15,CN(C)c1nc2c(c(N3CCc4ccccc4C3)n1)CCNC2,31.4
16,Cc1ccc2nc(C3CCCN3Cc3scnc3C)[nH]c2c1 (stereo not given),-84.1
17,Clc1ccc(CN(CCN2CCOCC2)Cc2cccnc2)cc1Cl,53.8
18,CN(C)c1nc(N)nc(CN2CCCC2c2ccsc2)n1 (stereo not given),26.9
19,Cc1cnn(C2CN(Cc3nnc(-c4ccccc4Cl)o3)C2)c1,11.9
20,C/C=C(\C)CN1C[C@H](c2cccc(OC)c2)[C@@H](N)C1,65.6
21,Cc1cc(C)n(C2CN(CC(O)COc3ccc(F)cc3)C2)n1 (stereo not given),-18.8
22,COCCN1CCCC1c1nccnc1Nc1nccs1 (stereo not given),1.36
23,COCCN1C[C@@H]2CN(c3ncc(F)cn3)C[C@@H]2C1=O,-65.7
24,Cc1ccc(S(=O)(=O)N2CCC(S(C)(=O)=O)CC2)cc1C,-1.8
25,CO[C@H]1CCN(C(=O)Cc2ccccn2)[C@H]1Cc1ccncc1,-128
26,COc1ccc(F)c(CN2CCCC(O)(CNCC(C)(C)C)C2=O)c1 (stereo not given),50.2
27,COc1ccc(C2=Nn3c(CN)nnc3-c3ccccc3C2)cc1,64.8

row,SMILES,INHIBITION [%]
1,Cn1cc(CNC2CCc3c(ccc(=O)n3Cc3cccnc3)C2)cn1 (stereo not given),-48.3
2,Cc1nc(CCNC2CCN(Cc3ccccc3)C2)sc1C (stereo not given),53.5
3,Cc1ccnn1CC(=O)N(C)Cc1cnn(-c2ccccc2)c1,-96.8
4,CCc1nc(C)cn1C(=O)Nc1ccc(F)cc1,-11.7
5,CNc1cc(C)nc(N2C[C@@H](C(=O)O)[C@H](C3CC3)C2)n1,-75.5
6,CCN(CC)Cc1cn2c(n1)CN(C1CCOC1)CC2 (stereo not given),-107
7,Cc1n[nH]cc1CNC1CCN(c2ccc(F)cc2)CC1,-38.1
8,CN1CCN(C[C@@H]2CN(C3Cc4ccccc4C3)C[C@@H]2CO)CC1,51.4
9,O=C(Cc1ccc2c(c1)OCC2)Nc1nc[nH]n1,-116
10,Cc1cccc(-c2nc(N)nc3c2CN(C(=O)c2cc(C)n[nH]2)C3C)c1 (stereo not given),32.2
11,CC(C)CN1CCCC1c1ccc(C(=O)Nc2cn(C)nn2)s1 (stereo not given),52.9
12,COc1ccc(CN2C[C@H]3CC[C@](O)(c4ccc(C)cn4)[C@H]3C2)c(F)c1,17.3
13,O=C(NCCCN1CCOCC1)c1nc(-c2ccc3cc[nH]c3c2)no1,20.5
14,CN1CCCc2c1nc1c(c2N)CCC1,-49.7
15,CN1CCCC1CCn1ccnc1-c1nc(-c2ccccc2)no1 (stereo not given),57.6
16,Cc1cc(NC(=O)c2ccc(CN3CC[C@H](O)C3)cc2)ccc1F,21.2
17,CCC(CNC(=O)c1cncc(Br)c1)N1CCc2ccccc2C1 (stereo not given),66.9
18,Cc1ncsc1C(=O)NCc1ccnc(N2CCN(C)CC2)c1,62.9
19,Cc1cccc(-c2noc(Cn3nc(C(N)=O)ccc3=O)n2)c1,-165
20,c1ccc(-c2cnc(CN3CCn4c(nnc4C4CC4)C3)o2)cc1,-8.02
21,CCc1nc2c(c(C)c(C)n2Cc2cccnc2)c(N)c1C,20.4
22,COCCN1CCC2(CC1)CC(NC(=O)CN(C)C)c1ccccc1O2 (stereo not given),67.7
23,CC(=O)N1CCN(c2nc3c(cnn3C(C)(C)C)c(=O)[nH]2)CC1,-76.5
24,COc1c(CNCC(O)c2cccc(F)c2)c(C)nn1C (stereo not given),-92.7
25,O=C(NCCN1CCC(c2cccs2)CC1)Nc1cccs1,64.2
26,O=C(NC1CC(F)(F)C1)[C@]12COC[C@H]1CN(Cc1ccccc1)C2,-96
27,CN(C)C(=O)c1ccc(C2CCCN2C(=O)c2cccc3c2OCC3)s1 (stereo not given),-53.8

row,SMILES,INHIBITION [%]
1,Cc1ccc(CN2Cc3nnn(C)c3C(COCc3ccccc3)C2)s1 (stereo not given),-43.4
2,COc1cccc([C@H]2CN(C(=O)c3ccccc3)[C@@H]3CCCN[C@H]23)c1,56.5
3,Cc1cc(C(=O)N2CCCC(N3CCCCCC3)C2)nn1C(C)(C)C (stereo not given),55.5
4,O=C(Cc1c[nH]c2ccccc12)N1CCC(Nc2cccnn2)CC1,-48
5,Cc1nnc2ccc(N3CCC(C(=O)Nc4nccs4)CC3)nn12,-16.3
6,COc1ccc(CNCC2CCN(c3ccccc3OC)C2)cc1O (stereo not given),24.5
7,Clc1ccc(CN2CCCC(Cn3cncn3)C2)c2ncccc12 (stereo not given),64.6
8,Cc1cnn(CCNCc2ccc(OCc3noc(C)n3)cc2)c1,-14.8
9,CC(C)CN1C[C@@H]2CN(S(=O)(=O)c3cccs3)C[C@@H]2C1=O,-43.6
10,Cc1ccc(C(C)N(C)Cc2nc3c(cnn3C)c(=O)[nH]2)s1 (stereo not given),50
11,COc1ccc2c(c1)CC(C1CCOCC1)N(C(=O)c1cnccn1)C2 (stereo not given),-108
12,O=C1NCC2CN(Cc3ccccc3OCc3ccccn3)CCN12 (stereo not given),-16.2
13,FC1(F)CCN(c2ccccc2)CC12CCN(c1ncccn1)C2 (stereo not given),-145
14,CN(C)c1cc2c(nn1)CCN(C(=O)c1ccc(-n3cccn3)nc1)C2,-129
15,c1cncc(N2CCCn3nnc(CN4CCCCC4)c3C2)c1,-88.4
16,CCC(C)(COc1ncccc1Cl)NCC(=O)NC1CCCCC1 (stereo not given),-85.6
17,CCN1CCC(CNC(=O)c2cc(Cl)c[nH]2)CC1,-108
18,CCNc1ncc(CN2C[C@@H]3CC[C@H]2CN(C(=O)C2CCC2)C3)cn1,-47.5
19,COCC(=O)NC(c1ccc(Cl)cc1)C(F)(F)F (stereo not given),7.67
20,COCCN1CCN(Cc2cnc(C(C)C)nc2)CC1,-72.3
21,N#CCCN(C(=O)CN1CCCC1c1ccsc1)c1ccccc1 (stereo not given),1.81
22,COc1c(CNC2CCc3cc(F)ccc32)c(C)nn1C (stereo not given),28.1
23,O=C(Nc1cccc(N2CCCC2)c1)C1CCCN1c1nccs1 (stereo not given),-129
24,CN1CCCC1CCn1ccnc1-c1ccc2ccccc2n1 (stereo not given),56.5
